Screening results deposited in PubChem by National Center for Advancing Translational Sciences (NCATS).
AmpC inh no detg = inhibitors of E. coli AmpC beta-lactamase without detergent; AmpC nitrocefin hydrolysis, absorbance 480 nm, 0.0001% Triton; Potency, µM (doses to about 57.1 µM), for the others: top-dose activity change, negative = inhibition, usual class: inhibitors; 330,000 compounds, 0.52% hits;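 note: plate controls were no compound for no effect and no enzyme for full effect; nearly all actives have a fitted effect of over 20% in size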
Target sequence (P00811 whole entry, looked up): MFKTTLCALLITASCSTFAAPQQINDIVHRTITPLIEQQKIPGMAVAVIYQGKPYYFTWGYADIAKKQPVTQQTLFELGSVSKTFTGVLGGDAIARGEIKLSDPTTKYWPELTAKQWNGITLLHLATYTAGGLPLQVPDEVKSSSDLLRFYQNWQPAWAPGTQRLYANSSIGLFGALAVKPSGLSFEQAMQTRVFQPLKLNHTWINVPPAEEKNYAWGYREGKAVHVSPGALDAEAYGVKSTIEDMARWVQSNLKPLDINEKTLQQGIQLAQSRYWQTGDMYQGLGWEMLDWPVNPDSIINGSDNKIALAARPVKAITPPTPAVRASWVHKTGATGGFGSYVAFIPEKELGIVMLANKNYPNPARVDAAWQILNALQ
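20 mM phosphate pH 7.0 + 0.01% (detergent screen) or 0.0001% Triton X-100; 5.3 nM AmpC reagent; cpd preinc 15 min RT; nitrocefin (800 uM stock) to start; A480 q20 s × 4 min; Activity was normalised to no-enzyme and no-compound control wells.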
AmpC inh detg = AmpC beta-lactamase inhibition with detergent present. P00811. AmpC hydrolysis of nitrocefin, absorbance 480 nm, 0.01% Triton. Potency, µM (highest dose often 114 µM), without a hit: at the highest dose activity change, negative = inhibition, hits mostly inhibitors. 370,000 compounds, 0.041% hits;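 note: 0% = no-compound wells and -100% = no-enzyme wells; nearly all actives have a fitted effect of over 25% in size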
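AmpC (5.3 nM in the dispensed reagent) in 20 mM phosphate pH 7.0 with 0.01% (detergent screen) or 0.0001% Triton X-100 was preincubated with compounds for 15 min at room temperature. Nitrocefin was then added from an 800 uM solution, and hydrolysis was followed at 480 nm.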
Pf growth 48h = P. falciparum growth inhibition at 48 hours (one generation) | P. falciparum luciferase growth in erythrocytes, 48 h | Potency, µM (doses to about 28.7 µM), inactives show at the top dose activity change, negative = inhibition, most hits filed as inhibitors | 310,000 compounds, 5.9% hits | AID 504832; note: % is set by controls: 0 for no effect and ±100 for the full control effect
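Growth was read as firefly luciferase luminescence after a 48 h, 37 C, 5% CO2 exposure of compounds to reporter-bearing P. falciparum cultures (0.1% parasitemia, 2% hematocrit final) in Albumax-supplemented RPMI 1640.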
Sm TGR block = inhibitors of Schistosoma mansoni thioredoxin glutathione reductase; Q962Y6; purified TGR, DTNB reduction, TNB absorbance 405 nm; Potency, µM (top dose mostly 114 µM), for inactives: at the top dose activity change, negative = inhibition, actives largely listed as inhibitors; 360,000 compounds, 3% hits; AID 485364; note: % is set by controls: 0 for no effect and ±100 for the full control effect; nearly all actives have a fitted effect of over 60% in size
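Kinetic colorimetric format: TGR-catalysed, NADPH-driven DTNB reduction monitored via TNB absorbance. Enzyme dispensed at 20 nM; compound exposure 15 min at room temperature before reaction start.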
SARS PLpro yeast = inhibitors of SARS-CoV papain-like protease in yeast; AID 485353; S. cerevisiae expressing SARS-CoV PLpro, growth rescue; Potency, µM (titrated, usually from 32.9 µM), for inactives: at the highest dose activity, positive = growth rescue, most hits filed as activators; 330,000 compounds, 0.19% hits; calls by dose curve; note: 0% is about no effect; nearly all actives have a fitted effect of over 55% in size
Pf growth 96h = P. falciparum growth inhibition at 96 hour, primary screen for plastid delayed-death inhibitors; 320,000 compounds, 6.9% hits; AID 504834; P. falciparum luciferase reporter growth, 96 h; Potency, µM (highest dose often 28.7 µM), inactives show at the top dose activity change, negative = inhibition, usual class: inhibitors; note: % is set by controls: 0 for no effect and ±100 for the full control effect
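Erythrocytes infected with luciferase-expressing P. falciparum were dispensed at 2% hematocrit and 0.05% parasitemia (final), then incubated with compounds 96 hours at 37 C in 5% CO2. Luminescence after detection reagent addition reported growth.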
The depositor's hits bear a star; u = inconclusive; x = not tested or not shown; [ ] = remark or other dose. The list is not random: actives were taken first. Their share in the collection is about 12%. Unless noted, calls come from the whole dose curve; as a rule, active = well fitted curve in the direction sought with a large enough effect; inconclusive = small, poorly fitted or top-dose-only effect, or another doubt; inactive = no such curve, though single readings can be large; an effect the other way counts as inactive or inconclusive. Potency is the fitted concentration of half-maximal effect.

SMILES	AmpC inh no detg	AmpC inh detg	Pf growth 48h	Sm TGR block	SARS PLpro yeast	Pf growth 96h
Cc1noc(C)c1COC(=O)CCCc1nc2ccccc2s1	2%	-9%	-18%	5%	-4%	5.2µM*
CCCCn1c(=O)n(CC(=O)Nc2c(CC)cccc2CC)c(=O)c2c1nc(CO)n2CCC	4%	u	16%	10%	-5%	u
CCn1cnc2cc(NCc3ccccc3Cl)ccc21	-7%	-5%	0%	-7%	-11%	1.5µM*
O=c1oc2c(CN3CCCC3)c(O)ccc2cc1-c1ccccc1	x	2%	x	-8%	x	x
Cc1nc(-c2ccc(F)cc2)c(CC(=O)N2CCN(S(=O)(=O)c3cccc([N+](=O)[O-])c3)CC2)s1	101%	-13%	9.3µM*	-8%	3%	12µM*
CC1(C)CC(=O)C2=C(C1)NC1=C(C(=O)c3ccccc31)C2c1cccnc1 (centres undefined)	-27%	-1%	-23%	-22%	0%	12%
Cc1ccc(C(c2sc3nc(-c4ccco4)nn3c2O)N2CCOCC2)cc1 (centres undefined)	x	3%	x	9%	x	x
Cc1ccc(Nc2sc(C(=O)c3ccccc3)c(N)c2S(=O)(=O)c2ccccc2)c(C)c1	x	18%	x	u	x	x
CC(=O)OCCCNc1cc(Sc2nc3ccccc3s2)c2nonc2c1[N+](=O)[O-]	-20%	-13%	6%	0.1µM*	-24%	28%
Cc1[nH]c2ccccc2c1C1=CCNCC1	3%	-14%	3.3µM*	-15%	2%	-31%
Cc1ccccc1NC(=O)CSc1ccc(-c2cccnc2)nn1	-14%	2%	-29%	2%	-2%	10µM*
Cc1sc(NC(=O)CN2CCOCC2)nc1-c1ccc2c(c1)CCN2S(=O)(=O)c1ccccc1	124%	-4%	12µM*	-26%	-1%	x
Cc1ccc2oc(=O)c3cnn(CC(=O)N(CCCN4CCOCC4)Cc4ccco4)c3c2c1	30%	u	6%	-4%	-3%	u
COc1cc(/C(C#N)=C/c2ccccc2)c([N+](=O)[O-])cc1OC	-18%	3%	-21%	0%	-18%	7%
O=C(CSc1ccc2nc(-c3ccccc3)cn2n1)NCC1CCCO1 (centres undefined)	0%	-3%	67%	3%	0%	5.2µM*
COc1ccc(NC(=O)c2ccc(S(=O)(=O)N3CCCCCC3)cc2)c(OC)c1	2%	0%	74%	0%	2%	13µM*
NS(=O)(=O)c1ccc(NC(=O)C2Cc3ccccc3CN2C(=O)c2ccco2)cc1 (centres undefined)	-30%	-4%	-3%	45µM*	4%	-26%
CN(CC(=O)NCCN1CCN(c2ccccc2)CC1)S(=O)(=O)c1ccc2c(c1)CCC(=O)N2	4%	-13%	x	0%	5%	4.7µM*
CN(Cc1ccccc1)C(=O)CN1C(=O)NC2(CCCCCCC2)C1=O	22%	6%	9.3µM*	8%	8%	u
COC(=O)[C@]1(C)N[C@H](CN(C)C(=O)Nc2ccc(Cl)cc2)[C@@H]2C(=O)N(C)C(=O)[C@@H]21	-2%	x	x	x	0%	x
COc1ccc(CCNc2nc(-c3ccco3)cc(C(F)(F)F)n2)cc1OC	85%	-3%	u	1%	2%	u
COc1ccccc1CNC(=O)c1cn(C)c2ccc(S(=O)(=O)N(C)C3CCCCC3)cc2c1=O	x	8%	x	1%	x	x
CCCCC(CCC(=O)Nc1nccs1)C(=O)O (centres undefined)	-20%	u	5%	-36%	-5%	x
CCOC(=O)c1cccc(NC(=O)c2ccc3snnc3c2)c1	x	20%	x	1%	x	x
COCCNC(=O)C1CC(=O)N(C2CCCCC2)C1 (centres undefined)	-15%	2%	24%	-11%	-5%	-1%
SMILES	AmpC inh no detg	AmpC inh detg	Pf growth 48h	Sm TGR block	SARS PLpro yeast	Pf growth 96h
COCCNc1nc2nonc2nc1N1CCC(N(C)C)C1 (centres undefined)	-2%	5%	-17%	1%	0%	6.6µM*
Cc1ccc(OCc2nc(-c3cccnc3)no2)cc1C	-7%	-1%	19%	0%[57.1 µM]	-5%	0.41µM*
CC(=O)c1ccc(Nc2c3c(c(C#N)c4nc5ccccc5n24)CCC3)cc1	-50%	u	3.3µM*	-18%	-2%	216%
COc1ccccc1-n1c(SC(C)C(=O)NCC2CCCO2)nc2cc(Cl)ccc2c1=O (centres undefined)	90%	-22%	13µM*	5%	0%	u
CCOC(=O)N1CCN(C(=O)c2ccccc2N(Cc2ccccc2)S(=O)(=O)c2ccccc2)CC1	127%	-14%	4.7µM*	2%	-4%	22%
Cc1sc2ncnc(N/N=C/c3ccc(O)cc3)c2c1C	-14%	-4%	13%	-8%	-27%	u
CC1CCN(S(=O)(=O)c2ccc3nc(N4CCN(c5ccccc5)CC4)ccc3c2)CC1	-9%	1%	-3%	-3%	-3%	10µM*
O=C(Nc1nnc(-c2ccc3c(c2)CCCC3)o1)c1ccc(Cl)cc1Cl	35µM*	u	1%	4%	-22%	5%
CC(C)CCNC(=O)c1cn(CC(C)C)c(=O)c2c1c1ccccc1n2C	-4%	2%	-24%	1%	11%	u
CN(Cc1ccco1)C(=O)c1ccc(S(=O)(=O)N2CCCCCC2)cc1	9%	3%	6%	1%	0%	-30%
CCN(CC)S(=O)(=O)c1ccc(C(=O)NCC(c2cccs2)N2CCOCC2)cc1 (centres undefined)	77%	u	-14%	-8%	0%	u
CC(=O)Nc1ccc(Br)c2ccccc12	-7%[2.29 µM]	3%	20%	-4%	0%	u
Cc1c(O)c2c3c(cccc3c1O)C(=O)N(c1ccccc1)C2=O	-27%	u	u	-6%	-33%	10µM*
O=C(/C=C/c1ccc([N+](=O)[O-])cc1)/C=C/c1ccco1	20µM*	-11%	u	4.5µM*	-23%	-11%
COc1ccc(-n2cc(CN(C)CCO)c(-c3cccc(F)c3)n2)cc1	-16%	2%	u	13%	0%	19%
